Measured values: the supplement of paper PMC6607015
Counter-ions that a name gives are not always drawn.

What was measured:
Conditions in all cases: compound concentration in added solution (µM; 5 µl added to 20 µl cells): 10; 18 h
A431 [1] = assay: LBPA endosome anti-LBPA integrated intensity (sum per cell), Z-score; higher = more LBPA staining
Method in brief: (§1)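 HeLa MZ or A431 cells (3,500/well in 20 µl) were seeded onto 5 µl of 10 µM compound solution in duplicate 384-well imaging plates, incubated 18 h, then fixed in 4% PFA. Cells were stained with 6C4 anti-LBPA antibody, filipin, propidium iodide and CellTracker green, and four 20× images were taken per well. MetaXpress segmentation gave per-cell integrated LBPA or filipin intensity, either whole-cell or within LBPA endosomes. Values are Z-scores normalised in AcuityXpress.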

HeLa MZ [2] = assay: as above
Method in brief: as §1

A431 [3] = assay: whole-cell filipin (free cholesterol) integrated intensity, Z-score; higher = more cholesterol staining
Method in brief: as §1

HeLa MZ [4] = assay: as above
Method in brief: as §1

A431 [5] = assay: filipin (cholesterol) integrated intensity within LBPA endosomes, Z-score; higher = more cholesterol in LBPA endosomes
Method in brief: as §1

HeLa MZ [6] = assay: as above
Method in brief: as §1

Structure (SMILES) | LBPA endosome anti-LBPA integrated intensity (z-score) (A431 [1]) | LBPA endosome anti-LBPA integrated intensity (z-score) (HeLa MZ [2]) | whole-cell filipin (z-score) (A431 [3]) | whole-cell filipin (z-score) (HeLa MZ [4]) | filipin (z-score) (A431 [5]) | filipin (z-score) (HeLa MZ [6])
Clc1ccc(CCC(Cn2ccnc2)Sc2c(Cl)cccc2Cl)cc1 (stereo not given) [Butoconazole nitrate] | 1.95 | 2.23 | 1.71 | 2.17 | 2.22 | 2.14
COc1ccccc1Oc1c(NS(=O)(=O)c2ccc(C(C)(C)C)cc2)nc(-c2ncccn2)nc1OCCO [Bosentan] | -0.54 | -0.445 | -0.199 | 0.0121 | -0.493 | -0.438
CCCC1O[C@@H]2C[C@H]3[C@@H]4CCC5=CC(=O)C=C[C@]5(C)[C@H]4[C@@H](O)C[C@]3(C)[C@]2(C(=O)CO)O1 (stereo not given in full) [Budesonide] | -0.313 | -0.695 | 0.452 | 0.254 | -0.143 | 0.318
CCOC1O[C@H]([C@@H](COCc2ccccc2)OCc2ccccc2)[C@H](OCc2ccccc2)[C@H]1O (stereo not given in full) [Tribenoside] | 0.543 | 2.34 | 0.649 | 1.71 | 0.264 | 0.525
CC(C)C(=O)c1c(C(C)C)nn2ccccc12 [Ibudilast] | -0.434 | -0.686 | 0.153 | -0.112 | -0.402 | -0.704
COC(=O)C1=C(C)NC(C)=C(C(=O)OC(C)C)C1c1cccc2nonc12 (stereo not given) [Isradipine] | -0.123 | 0.656 | 0.258 | -0.179 | -0.13 | -0.161
CN1CCN(c2c(F)cc3c(=O)c(C(=O)O)cn(CCF)c3c2F)CC1 [Fleroxacin] | -0.492 | -0.0484 | -0.0639 | 0.23 | -0.354 | -0.239
CCCCCCCN(CC)CCCC(O)c1ccc(NS(C)(=O)=O)cc1 (stereo not given) [Ibutilide fumarate] | 0.46 | 1.54 | 0.561 | 0.166 | 0.22 | 0.621
COc1ccccc1OCCNCC(O)COc1cccc2[nH]c3ccccc3c12 (stereo not given) [Carvedilol] | 4.32 | 3.72 | 2.68 | 3 | 3.9 | 5.27
CCN(CC)CCNC(=O)c1cc(Cl)c(N)cc1OC [Metoclopramide monohydrochloride] | -0.305 | 1.1 | -0.595 | -0.234 | -0.404 | 0.279
CN(C)[C@@H]1C(O)=C(C(N)=O)C(=O)[C@@]2(O)C(O)=C3C(=O)c4c(O)ccc(Cl)c4[C@@H](O)[C@H]3C[C@@H]12 [Demeclocycline hydrochloride] | -0.567 | -1.25 | -0.566 | -1.1 | -0.465 | -0.672
CCN(CC)CCOC(=O)C(Cc1cccc2ccccc12)CC1CCCO1 (stereo not given) [Nafronyl oxalate] | 1.69 | 2.05 | 1.62 | 0.888 | 1.25 | 1.15
OCCOCCN1CCN(C(c2ccccc2)c2ccc(Cl)cc2)CC1 (stereo not given) [Hydroxyzine dihydrochloride] | 0.255 | 0.53 | 0.266 | -0.465 | 0.492 | 0.489
CNc1ncnc2c1ncn2[C@@H]1O[C@H](CO)[C@@H](O)[C@H]1O [N6-methyladenosine] | -0.364 | 0.218 | -0.443 | 0.122 | -0.45 | -0.43
CC(=O)Oc1ccc(C(c2ccc(OC(C)=O)cc2)c2ccccn2)cc1 [Bisacodyl] | -0.461 | 0.379 | -0.546 | 0.375 | -0.421 | -0.162
Cc1c(NC(C)C)c(=O)n(-c2ccccc2)n1C [Isopyrin hydrochloride] | -0.574 | -1.29 | -0.495 | -0.424 | -0.515 | -0.531
CO[C@@H]1[C@@H](O[C@@H]2O[C@H](C)[C@@H](O[C@H]3C[C@@](C)(O)[C@@H](OC(=O)CC(C)C)[C@H](C)O3)[C@H](N(C)C)[C@H]2O)[C@@H](CC=O)C[C@@H](C)[C@@H](O)/C=C/C=C/C[C@@H](C)OC(=O)C[C@H]1OC(C)=O [Josamycin] | 0.115 | -0.222 | -0.459 | -0.645 | -0.106 | -0.348
CC1=C(C(=O)O)N2C(=O)[C@@H](NC(=O)[C@H](N)c3ccccc3)[C@H]2SC1 [Cephalexin monohydrate] | -0.543 | -0.797 | -0.64 | -0.482 | -0.499 | -0.511
CN(Cc1cc(Br)cc(Br)c1N)C1CCCCC1 [Bromhexine hydrochloride] | -0.251 | -1.52 | 0.328 | -0.199 | -0.159 | -0.552
CC(C)(C)NC[C@H](O)COc1nsnc1N1CCOCC1 [Timolol maleate salt] | -0.399 | -0.336 | -0.605 | -0.359 | -0.435 | -0.395
CC(N)CCCC(C)(C)O (stereo not given) [Heptaminol hydrochloride] | -0.451 | -1.1 | -0.647 | -0.285 | -0.442 | -0.477
NC(Cc1cc(I)c(Oc2cc(I)c(O)c(I)c2)c(I)c1)C(=O)O (stereo not given) [Thyroxine (L)] | -0.687 | -1.35 | -1.1 | -0.619 | -0.586 | -0.6
NS(=O)(=O)c1cc2c(cc1Cl)NCNS2(=O)=O [Hydrochlorothiazide] | -0.538 | -1.08 | -0.757 | -0.0813 | -0.476 | -0.419
CCN(CC)CCN[C@@H](C(=O)OCCC(C)C)c1ccccc1 [Camylofine chlorhydrate] | -0.334 | 0.886 | -0.446 | -0.605 | -0.28 | 0.0537
NS(=O)(=O)c1cc2c(cc1Cl)N=CNS2(=O)=O [Chlorothiazide] | -0.508 | -0.375 | -0.521 | -0.988 | -0.472 | -0.537
